Reference: the supplement of paper PMC6555819

Assays:
Test in all cases: PBM binding z-score (relative to random genomic background probes); higher = stronger binding; sequences stand for … in GC…GCGATTGACAGCGTAGAATGAAGG
[1] = system: PPARg:RXRa DBDmut IVT, anti-RXR (DBD mutation: RXRa K156A/R161A, NR concentration 270 nM, RXRa partner concentration 90 nM)
Outline: (§1)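 Ligand-free nuclear receptor dimers were bound for 1 h to custom Agilent 4×180K protein-binding microarrays. Detection used antibodies against each partner (one per run). Binding z-scores rest on regression-normalized fluorescence, with random background probes as the reference.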

[2] = system: PPARg:RXRa IVT, anti-PPARg (NR concentration 270 nM, RXRa partner concentration 90 nM)
Outline: as §1

[3] = system: PPARg DBDmut:RXRa IVT, anti-PPARg (DBD mutation: PPARg1 K132A/R137A, NR concentration 270 nM, RXRa partner concentration 90 nM)
Outline: as §1

[4] = system: PPARg DBDmut IVT, anti-PPARg (DBD mutation: PPARg1 K132A/R137A, NR concentration 270 nM)
Outline: as §1

[5] = system: PPARg homodimer (NR concentration 180 nM)
Outline: as §1

[6] = system: PXR:RXRa (NR concentration 270 nM, RXRa partner concentration 90 nM)
Outline: as §1

[7] = system: PXR homodimer (NR concentration 270 nM)
Outline: as §1

[8] = system: RARa:RXR (NR concentration 270 nM, RXRa partner concentration 90 nM)
Outline: as §1

[9] = system: RARa homodimer (NR concentration 270 nM)
Outline: as §1

[10] = system: RARb:RXRa (NR concentration 270 nM, RXRa partner concentration 90 nM)
Outline: as §1

Row | Sequence | PBM binding z-score [1] | PBM binding z-score [2] | PBM binding z-score [3] | PBM binding z-score [4] | PBM binding z-score [5] | PBM binding z-score [6] | PBM binding z-score [7] | PBM binding z-score [8] | PBM binding z-score [9] | PBM binding z-score [10]
1 | CGAACTAGGTCATCCAGGCCAGTGAATACATTGA | 7.88 | 8.53 | 3.15 | 2.65 | 2.08 | 1.61 | 0.572 | 2.4 | 0.167 | 3.91
2 | ATATGTAGGTTAAGGGTCAATCAGGTTGGTTCGC | 7.74 | 7.77 | 1.78 | 2.49 | 4.11 | 5.32 | 1.21 | 5.74 | 2.21 | 3.64
3 | CCTATTTGGTCAGGAGGTCACACACCGGATATGA | 1.91 | 3.3 | 1.63 | 0.887 | 3.54 | 4.35 | 1.72 | 4.86 | 2.56 | 3.94
4 | TCAGACAGGTAAAGGTAACTCAGGTACGCAGTCG | 2.37 | 0.745 | 0.618 | 0.192 | 0.82 | 0.892 | 0.37 | 1.35 | 0.782 | 0.904
5 | AGTCAAAGTTCAGGAAGAGGTAACGTAAAGCACG | 0.106 | 2.18 | 0.684 | 0.616 | 2.21 | 2.84 | 0.943 | 3.04 | 0.831 | 4.45
6 | CCTATTAGTTGAACATAAGGGCAACCGAAGCTCG | 0.458 | 0.463 | 0.856 | 0.515 | 1.56 | 0.574 | 0.963 | 0.973 | 1.2 | 1.38
7 | TCGAGTAGGTTAGGGGCATTCACAATGGCGTCGA | 2.39 | 1.39 | -0.325 | -0.622 | 0.582 | 0.481 | 0.107 | 0.506 | -0.0724 | 0.977
8 | GATACAGGGTCAGCTAGACGCCAGAGTATGGAAA | 0.771 | 2.21 | 0.485 | 0.334 | 1.15 | 1.76 | 0.0262 | 2.72 | -0.118 | 3.9
9 | ACTAGCAGGCCAACGGTCACTCAAGATTAGTCCG | 1.21 | 1.38 | -0.412 | -0.352 | 0.237 | -0.526 | -0.588 | 0.0763 | -0.817 | 1.64
10 | CCTAACGGGTCACTCCAGGTTATAGCATCGGAGT | 1.88 | 2.52 | -0.282 | -0.298 | 1.23 | 4.32 | 0.412 | 2.86 | 0.233 | 3.15
11 | TTACCAAGGTGGAAGGTCGTTGATGCACGCCTTG | -0.302 | 1.09 | -0.236 | -1.11 | 0.535 | 0.751 | -0.0879 | 1.26 | -0.0243 | 0.885
12 | CCTTACGGGTCACGAGGTTATATCACGACGAGCG | 4.44 | 5.64 | 1.38 | 0.342 | 2.85 | 4.59 | 0.517 | 5.8 | 0.866 | 4.5
13 | ATCTCTAGGTAACAACTTCAGTGAAAGAGAGGAC | 3.07 | 2.74 | 1.64 | 1.45 | 0.774 | 0.286 | 0.641 | 0.537 | 0.713 | 0.586
14 | CCGAGTAGGATATGGGGCATTCAGGCAACGGTGA | 2.05 | 2.81 | -0.179 | -0.813 | 0.55 | -0.236 | -0.112 | -0.0398 | 0.174 | -0.0937
15 | GGAACGAGGGCATACGAGTTGATAGCATGGCGAT | 2.9 | 1.74 | 0.174 | -0.54 | 0.0813 | 3.18 | 0.351 | 0.371 | -0.394 | 1.7
16 | CGTCAAAGTTTAAGGTAACGTAACAGAAAGCAGC | -0.15 | 0.591 | 0.678 | -0.068 | 0.325 | 0.369 | 0.0704 | 0.975 | 0.46 | 2.12
17 | CGTCCCAGGTCAAAGGTCAGTGAAGAGATGACGG | 2.95 | 5.97 | 0.207 | 0.538 | 3.77 | 6.8 | 1.05 | 8.49 | 1.64 | 5.7
18 | CCTTACGGGTCACTGAGAGGTTATAGCATTTGGA | 3.25 | 3.46 | 0.696 | -0.194 | 3.62 | 5.18 | 0.124 | 5.88 | 1.03 | 4.1
19 | TAGAGTAGGTTACCAATGGGGCATTCAGCTTTCT | 4.68 | 4.33 | 0.638 | 0.725 | 1.06 | 0.312 | 0.223 | 0.669 | 1.18 | 1.33
20 | CCTAGCAGGCCAGGGTCACGCAAGCATTTCGCTT | -0.356 | 1.95 | -1.04 | -1.59 | 1.16 | 3.96 | -0.56 | 4.99 | -0.191 | 3.4
21 | ACTACAGGGTCATCGTAGGCCAGAGTACGCACAG | 1.66 | 3.47 | 2.18 | 1.55 | 1.49 | 4.76 | 0.458 | 4.67 | 0.217 | 4.45
22 | ATCGCAAGGTCGAGGTGAGTATAGAGAAAGGGAA | -0.0497 | 1.28 | 0.589 | -0.0017 | -0.0351 | 1.04 | -0.378 | 1.52 | -0.173 | 2.75

Row | Sequence | PBM binding z-score [1] | PBM binding z-score [2] | PBM binding z-score [3] | PBM binding z-score [4] | PBM binding z-score [5] | PBM binding z-score [6] | PBM binding z-score [7] | PBM binding z-score [8] | PBM binding z-score [9] | PBM binding z-score [10]
23 | GCTGCTTGGTCAACTGATGGTCAGCTAAAGCTCG | 0.408 | 0.0173 | -0.74 | -1.06 | -0.674 | -0.491 | -0.859 | -0.138 | -0.784 | 1.24
24 | GGAACGGGGGCAAAGTTGATAGCATCTGTCGACG | 4.07 | 6.45 | 10.3 | 11.6 | 2.01 | 3.21 | 1.78 | 3.47 | 0.888 | 3.27
25 | ATCTCTAGGTAAAAGTTCAATGAATCCCGAGGAT | 2.16 | 4.28 | 1.95 | 1.61 | 2.08 | 3.09 | 2.8 | 2.86 | 1.09 | 2.64
26 | ATATGTAGCTTACATCCGGGTCATTCAGGCTATG | 0.48 | 1.48 | 1.08 | 0.976 | 0.783 | 2.42 | 1.38 | 2.54 | 0.0612 | 1.31
27 | AGTCAAAATTCAGGACGAGGTAACGTAAAGCACG | -0.124 | 0.504 | 0.875 | 0.0968 | 0.59 | -0.0686 | 0.0838 | 0.591 | 0.657 | 0.118
28 | GCTGCTAGGTCAGGTTGGTAAGCTAACGGGTACG | 2.81 | 2.17 | -1.03 | -1.39 | 0.662 | -0.0241 | -0.591 | 0.597 | -0.659 | 3.09
29 | ATATGTATGTTACATCCGGGTCATTCAGGCTATG | 3.22 | 3.46 | 1.61 | 1.67 | 1.16 | 2.54 | 1.37 | 2.59 | 0.761 | 1.52
30 | CCTACTGTGCCAAAAAGGTCATTGATGCCGATAA | 3.31 | 3.57 | 0.316 | 0.475 | 3.9 | 4.76 | 2.5 | 5.24 | 2.59 | 3.99
31 | ACTATTATTTGAGACGAGGGCAACCGATAGGTTG | 0.883 | 0.779 | 1.61 | 1.74 | 1.86 | 0.944 | 1.91 | 1.04 | 3.89 | 1.35
32 | TCTTGTAGATCAGCAGGTTGAGAAAGCTGGCCAA | 1.7 | -0.16 | -1.19 | -1.18 | -0.343 | 0.181 | -0.51 | 0.426 | -0.127 | -0.0315
33 | TGAATGAGGTTATAACATCAGGGAACGTTGCAAA | 0.822 | 1.57 | 1.79 | 0.499 | 0.614 | 0.813 | -0.514 | 1.4 | 0.248 | 1.04
34 | CATACAGGGTCAGCTAGGTCAGAGTAGGGACGGC | 1.85 | 3.37 | 1.35 | 1.12 | 3.26 | 3.65 | 1.7 | 4.31 | 1.02 | 4.44
35 | ATATGTAGGTTTTCGGGTCATTCAGTTTGCGCAT | 5.6 | 5.42 | 1.9 | 1.31 | 2.39 | 4.14 | 8.75 | 3.74 | 1.72 | 2.17
36 | GGAACGAGGGCATTCGAGTTGATAGGATGGCGAT | 2.57 | 2.23 | -0.409 | -0.611 | 0.00316 | 3.7 | 1.31 | 0.433 | -0.456 | 1.75
37 | CTCGAAAGGTCGTGCGCAGGTGAGTATACCAAAC | 0.325 | 2.29 | 0.196 | 0.413 | 1.83 | 3.65 | -0.0048 | 4.48 | 0.0809 | 4.19
38 | CAAACTAGGTCAGGAGGTCAAAGTCCGCTTCCCG | 7.85 | 8.07 | 2.42 | 1.18 | 6 | 5.16 | 2.29 | 6.31 | 1.8 | 4.92
39 | CGTCCAAGGTCATAGGAGATCAGTGAAGACAGAT | 3.22 | 3.43 | 1.2 | 0.671 | 2.99 | 4.44 | 1.37 | 4.47 | 0.926 | 4.89
40 | TCATATAGGTAAATGCTAGGTGAAAATCCGATCT | 3.71 | 2.37 | 1.79 | 1.14 | 1.06 | 0.505 | 0.518 | 0.922 | 1.61 | 0.432
41 | ACTATTAGTTGAGACGAGCGCAACCGATAGGTTG | -0.504 | -0.34 | 0.343 | 0.844 | -0.155 | -0.542 | 0.00515 | -0.474 | -0.207 | -0.278
42 | ATCTTTAGGTAAGACTCAGTTCAGTGAAGAACGC | 0.866 | 0.683 | 1.19 | 0.877 | 0.751 | 1.35 | 1.56 | 0.837 | 1.14 | 0.585
43 | TAGCCTAGGTCATGGGCCAGTATACCACGCGAAC | 1.08 | 2.99 | 0.0326 | -0.324 | 1.77 | 1.62 | -0.133 | 2.54 | -0.386 | 3.7
44 | TCTCGTAGATCAAAGGTTAAGAAAGCCGAAGCCT | 1.73 | 1.46 | -0.063 | -0.642 | 0.726 | 1.89 | -0.203 | 2.71 | 0.027 | 1.69
